# Source: PubChem BioAssay (Tox21)
# Unmarked numbers belong to inactive results. Records with an inconclusive call do not appear. Where a call stands in place of a potency, no number is given. Active and inactive are the calls of the source. The call rests on the fitted dose curve; in most records, active means well fitted curve in the direction sought with a large enough effect in the repeat runs; inconclusive means weak or mixed curves; inactive means no such curve, though single readings can be large; an effect the other way counts as inactive or inconclusive.
# Experiments:
# [1] = Caspase-3/7 induction in HepG2 cells by small molecules, qHTS assay (AID 1346978); further: nearly all actives have a fitted effect of over 15% in size
# Method in brief: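 Wild-type HepG2 cells, 2,000/well, settled 5 hr at 37 C and 5% CO2, then compound-treated for 17 hr; caspase-3/7 activity read by luminescent Caspase-Glo 3/7 after 30 min at room temperature.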
# [2] = Caspase-3/7 induction in CHO-K1 cells by small molecules, qHTS cell viability counter screen (AID 1346979); further: nearly all actives have a fitted effect of over 35% in size
# Method in brief: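 Seeding: 1,500 CHO-K1 cells/well. Rest: 5hr, 37C. Treatment: compounds in DMSO, 16hr. Read: CellTiter-Fluor, 1hr, fluorescence.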
# [3] = Caspase-3/7 induction in CHO-K1 cells by small molecules, qHTS assay (AID 1346980); further: nearly all actives have a fitted effect of over 15% in size
# Method in brief: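 Wild-type CHO-K1 cells exposed to compounds for 17hr at 37 C, 5% CO2. Caspase-3/7 activity then measured by Caspase-Glo 3/7 luminescence after 30min at room temperature.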
# [4] = target: Cytochrome P450 2D6 (Homo sapiens) (UniProt P10635); experiment: Cytochrome P450 Family 2 Subfamily D Member 6 (CYP2D6) small molecule antagonists: luciferase reporter qHTS assay (AID 1671196); further: nearly all actives have a fitted effect of over 50% in size; further: potency means the concentration at half of the fitted maximal effect; on activity change, negative = inhibition: series mostly up to about 120 µM
# Method in brief: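 CYP2D6 enzyme–substrate mix was held with compound for 10 min at room temperature, then NADPH regeneration solution was added and the reaction ran 1 h at room temperature. Luciferin product was detected by luminescence after 20 min with detection reagent.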
# [5] = target: Cytochrome P450 2C19 (Homo sapiens) (UniProt P33261); experiment: Cytochrome P450 Family 2 Subfamily C Member 19 (CYP2C19) small molecule antagonists: luciferase reporter qHTS assay (AID 1671197); further: nearly all actives have a fitted effect of over 65% in size; further: potency means the concentration at half of the fitted maximal effect; on activity change, negative = inhibition: series mostly up to about 120 µM
# Method in brief: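 Compounds were tested on CYP2C19 activity via proluciferin conversion to luciferin. The 37C, 1 h reaction followed NADPH addition; detection reagent stopped it.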
# [6] = target: Nuclear receptor subfamily 1 group I member 2 (Homo sapiens) (UniProt O75469); experiment: Human pregnane X receptor (PXR) small molecule agonists, qHTS assay (AID 1346982); further: nearly all actives have a fitted effect of over 35% in size
# Method in brief: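 PXR-Luc HepG2 cells (CYP3A4 promoter-driven luciferase) were seeded in medium with 5% charcoal-stripped FBS, left 5 hr at 37 C, then exposed to compounds in DMSO for 24 hr. Luminescence was read after ONE-Glo addition.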
# [7] = Caspase-3/7 induction in HepG2 cells by small molecules, qHTS cell viability counter screen (AID 1346981); further: series mostly up to about 92 µM; nearly all actives have a fitted effect of over 30% in size
# Method in brief: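 Wild-type HepG2 cells (2,000/well) were allowed to settle for 5 hr at 37 C, 5% CO2, then dosed with compounds in DMSO by pin transfer. After 16 hr at 37 C, CellTiter-Fluor was added and fluorescence read 1 hr later.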
# [8] = target: Nuclear receptor subfamily 1 group I member 2 (Rattus norvegicus) (UniProt Q9R1A7); experiment: Rat pregnane X receptor (rPXR) activation by small molecules, qHTS assay (AID 1346983); conditions: rPXR luciferase reporter cells, One-Glo luminescence, 24 h; max activation: hits give high values; further: nearly all actives have a fitted effect of over 20% in size
# Method in brief: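 Cell-based rPXR activation assay: rPXR cells, 2,000 per well, rested 5hr at 37 C, then exposed to compounds in DMSO for 24 hr at 37 C. Luciferase activity read by One-Glo luminescence after 30 min at room temperature.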
# [9] = target: Nuclear receptor subfamily 1 group I member 2 (Homo sapiens) (UniProt O75469); experiment: CYP3A4 induction through human pregnane X receptor (PXR) by small molecules, qHTS assay (AID 1346984); further: nearly all actives have a fitted effect of over 40% in size
# Method in brief: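 DPX-2 cells (HepG2 co-transfected with PXR and CYP3A4 promoter-luciferase) treated with compounds 24 h at 37C; luciferin-IPA CYP3A4 substrate 3uM final added for 3 h, then One-Glo; luminescence read. qHTS format.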
# [10] = target: Nuclear receptor subfamily 1 group I member 2 (Homo sapiens) (UniProt O75469); experiment: Human pregnane X receptor (PXR) activation by small molecules, qHTS assay (AID 1346985); further: nearly all actives have a fitted effect of over 40% in size
# Method in brief: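 DPX-2 cells (HepG2 co-transfected with a PXR response element and a CYP3A4-promoter luciferase construct) were seeded at 2,000 per well, rested 5 hr at 37C, then exposed to DMSO-dissolved compounds for 24 hr. Activation was read as luciferase luminescence.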
# Chain of Nuclear receptor subfamily 1 group I member 2 (Rattus norvegicus) (Q9R1A7 whole entry, looked up): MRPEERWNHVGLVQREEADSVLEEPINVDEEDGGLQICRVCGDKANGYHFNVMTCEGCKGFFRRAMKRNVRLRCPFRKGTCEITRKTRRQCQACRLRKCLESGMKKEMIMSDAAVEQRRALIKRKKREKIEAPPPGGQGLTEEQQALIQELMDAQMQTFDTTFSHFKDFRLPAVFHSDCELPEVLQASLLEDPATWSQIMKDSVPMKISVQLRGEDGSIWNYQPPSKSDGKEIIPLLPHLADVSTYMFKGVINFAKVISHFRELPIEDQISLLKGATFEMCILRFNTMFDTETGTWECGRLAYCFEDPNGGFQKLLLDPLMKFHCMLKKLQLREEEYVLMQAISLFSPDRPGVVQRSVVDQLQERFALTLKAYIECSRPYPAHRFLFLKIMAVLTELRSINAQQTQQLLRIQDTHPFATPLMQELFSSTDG
# Chain of Cytochrome P450 2C19 (Homo sapiens) (P33261 whole entry, looked up): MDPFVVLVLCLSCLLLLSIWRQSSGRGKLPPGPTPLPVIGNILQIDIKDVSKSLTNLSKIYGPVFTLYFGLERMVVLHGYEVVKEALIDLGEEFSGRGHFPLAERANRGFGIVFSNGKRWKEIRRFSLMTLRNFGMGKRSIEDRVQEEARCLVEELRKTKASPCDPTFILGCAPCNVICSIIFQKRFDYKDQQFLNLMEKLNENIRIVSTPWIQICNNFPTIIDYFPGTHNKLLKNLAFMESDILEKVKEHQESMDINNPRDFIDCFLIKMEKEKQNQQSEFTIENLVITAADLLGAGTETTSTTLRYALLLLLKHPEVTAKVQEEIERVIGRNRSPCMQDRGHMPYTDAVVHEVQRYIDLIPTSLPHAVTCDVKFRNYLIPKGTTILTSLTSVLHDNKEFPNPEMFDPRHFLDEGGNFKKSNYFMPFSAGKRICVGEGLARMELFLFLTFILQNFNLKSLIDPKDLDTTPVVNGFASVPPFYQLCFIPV
# Chain of Nuclear receptor subfamily 1 group I member 2 (Homo sapiens) (O75469 whole entry, looked up): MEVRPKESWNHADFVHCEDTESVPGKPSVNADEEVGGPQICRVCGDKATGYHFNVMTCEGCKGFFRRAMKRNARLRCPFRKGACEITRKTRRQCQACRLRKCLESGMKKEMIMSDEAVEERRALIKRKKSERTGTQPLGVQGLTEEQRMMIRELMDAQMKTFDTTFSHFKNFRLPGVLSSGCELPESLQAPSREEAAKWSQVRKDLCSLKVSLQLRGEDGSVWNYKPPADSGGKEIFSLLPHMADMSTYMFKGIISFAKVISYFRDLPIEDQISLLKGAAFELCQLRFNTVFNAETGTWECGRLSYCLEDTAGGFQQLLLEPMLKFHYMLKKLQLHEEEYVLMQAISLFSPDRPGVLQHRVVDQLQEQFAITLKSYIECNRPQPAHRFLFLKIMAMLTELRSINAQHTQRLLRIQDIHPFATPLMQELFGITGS
# Chain of Cytochrome P450 2D6 (Homo sapiens) (P10635 whole entry, looked up): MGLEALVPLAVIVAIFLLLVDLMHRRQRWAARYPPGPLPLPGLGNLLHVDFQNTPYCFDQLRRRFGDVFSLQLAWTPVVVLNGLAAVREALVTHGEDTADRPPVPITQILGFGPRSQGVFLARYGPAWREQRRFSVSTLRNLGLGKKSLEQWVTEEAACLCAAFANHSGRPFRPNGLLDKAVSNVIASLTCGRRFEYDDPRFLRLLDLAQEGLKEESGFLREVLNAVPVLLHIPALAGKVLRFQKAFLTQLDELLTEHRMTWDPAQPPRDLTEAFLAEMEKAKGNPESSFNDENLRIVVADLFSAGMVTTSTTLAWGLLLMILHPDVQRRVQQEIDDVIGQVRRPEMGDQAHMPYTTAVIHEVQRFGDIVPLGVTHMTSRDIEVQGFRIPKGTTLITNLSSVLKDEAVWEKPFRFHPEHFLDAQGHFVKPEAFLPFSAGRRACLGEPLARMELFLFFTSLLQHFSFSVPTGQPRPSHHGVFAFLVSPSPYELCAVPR
smiles,measurement,setting,value
CNC(=O)Nc1ccc(Cl)c(Cl)c1,outcome,[1],inactive
same,Potency,[2],inactive
same,outcome,[3],inactive
same,Potency,[4],inactive
same,Potency,[5],28.3 µM (active)
C=C(C)C(=O)OCCOCCOCCOCCOC(=O)C(=C)C,outcome,[1],inactive
same,Potency,[2],inactive
same,outcome,[3],inactive
same,Potency,[6],inactive
same,Potency,[4],inactive
same,Potency,[5],71 µM (active)
c1ccc(Cc2ccccc2)cc1,outcome,[1],inactive
same,Potency,[2],inactive
same,outcome,[3],inactive
same,Potency,[6],inactive
same,Potency,[4],inactive
O=[N+]([O-])c1ccc(/C=N\O)o1,outcome,[1],inactive
same,outcome,[3],inactive
same,Potency,[7],inactive
same,max activation,[8],-2.63%
same,Potency,[9],inactive
same,Potency,[10],inactive
same,Potency,[4],inactive
same,Potency,[5],inactive
O=C1CCCCCCCCCCCCCCO1,outcome,[1],inactive
same,Potency,[2],inactive
same,outcome,[3],inactive
same,Potency,[6],inactive
same,Potency,[4],inactive
same,Potency,[5],inactive
CC1=NN(c2cccc(S(=O)(=O)O)c2)C(=O)C1,outcome,[1],inactive
same,Potency,[2],inactive
same,outcome,[3],inactive
same,Potency,[6],inactive
same,Potency,[4],inactive
same,Potency,[5],inactive
CCC1C(=O)OCC1Cc1cncn1C (configuration not stated),outcome,[1],inactive
same,outcome,[3],inactive
same,Potency,[7],inactive
same,Potency,[6],inactive
same,max activation,[8],-2.44%
same,Potency,[9],inactive
same,Potency,[10],inactive
same,Potency,[4],inactive
same,Potency,[5],inactive
CCOc1ccc2nc(S(N)(=O)=O)sc2c1,outcome,[1],inactive
same,Potency,[2],inactive
same,Potency,[7],inactive
same,Potency,[4],inactive
same,Potency,[5],inactive
NC(=O)N1c2ccccc2CC(=O)c2ccccc21,outcome,[1],inactive
same,outcome,[3],inactive
same,max activation,[8],-3.02%
C=C[Si](OC(C)=O)(OC(C)=O)OC(C)=O,outcome,[1],inactive
same,Potency,[2],inactive
same,outcome,[3],inactive
same,Potency,[6],inactive
same,Potency,[5],inactive
CCN1C=CN(C)C1C (configuration not stated),outcome,[1],inactive
same,outcome,[3],inactive
same,Potency,[7],inactive
same,Potency,[4],inactive
same,Potency,[5],inactive
CCCn1cc[n+](C)c1C,outcome,[1],inactive
same,Potency,[2],inactive
same,outcome,[3],inactive
same,Potency,[4],inactive
same,Potency,[5],inactive
CNCC(O)c1ccc(O)c(O)c1 (configuration not stated),Potency,[2],inactive
same,outcome,[3],inactive
same,Potency,[7],inactive
same,Potency,[6],inactive
Clc1cc(Cl)c(Cl)nc1Cl,outcome,[1],inactive
same,Potency,[2],inactive
same,outcome,[3],inactive
same,Potency,[6],inactive
same,Potency,[5],inactive
Clc1cc(Cl)cc(Cl)c1,outcome,[1],inactive
same,Potency,[2],inactive
same,outcome,[3],inactive
same,Potency,[6],inactive
same,Potency,[4],inactive
NCCCC[C@H](N[C@@H](CCc1ccccc1)C(=O)O)C(=O)N1CCC[C@H]1C(=O)O,outcome,[1],inactive
same,Potency,[2],inactive
same,outcome,[3],inactive
same,max activation,[8],-3.44%
same,Potency,[4],inactive
same,Potency,[5],inactive
COc1cc2c(cc1OC)-c1cc3ccc(OC)c(OC)c3c[n+]1CC2,outcome,[1],inactive
same,outcome,[3],inactive
same,Potency,[6],inactive
same,Potency,[4],9.02 µM (active)
C[N+](C)(C)CCCCCCCCCC[N+](C)(C)C,Potency,[2],inactive
same,outcome,[3],inactive
same,Potency,[7],inactive
same,Potency,[6],inactive
same,max activation,[8],-3.83%
same,Potency,[9],inactive
same,Potency,[10],inactive
same,Potency,[4],inactive
same,Potency,[5],inactive
CCCCN1C=CN(C)C1,"activity change, negative = cytotoxicity",[2],5.38% [at 19 µM]
same,caspase-3/7 activation,[3],0.127% [at 19 µM]
same,"activity change, negative = cytotoxicity",[7],-0.522% [at 19 µM]
same,activation,[6],3.9% [at 19 µM]
same,"activity change, negative = inhibition",[4],-17.2% [at 23.6 µM]
CC(C)(C)OC(=O)c1cccc(N)c1,Potency,[2],inactive
same,outcome,[3],inactive
same,Potency,[7],inactive
same,Potency,[5],25.9 µM (active)
CCCCCCCCCC[N+](C)(C)[O-],Potency,[2],inactive
same,outcome,[3],inactive
same,Potency,[7],inactive
same,Potency,[6],inactive
same,Potency,[4],35.6 µM (active)
O=C(O)CNC(=O)c1ccc(CO)o1,Potency,[2],inactive
same,outcome,[3],inactive
same,Potency,[6],inactive
same,Potency,[5],inactive
CC[N+](CC)(CC(=O)Nc1c(C)cccc1C)Cc1ccccc1 (tested in a mixture with another compound),Potency,[2],inactive
same,outcome,[3],inactive
same,Potency,[7],inactive
same,Potency,[4],0.0262 µM (active)
same,Potency,[5],52.3 µM (active)
COc1ccnc(CS(=O)c2nc3cc(OC(F)F)ccc3[nH]2)c1OC (configuration not stated),Potency,[2],inactive
same,outcome,[3],inactive
same,Potency,[7],inactive
same,Potency,[4],12.7 µM (active)
same,Potency,[5],8.99 µM (active)
Nc1c2c(nc3c1CCC3)CCCC2,Potency,[2],inactive
same,outcome,[3],inactive
same,Potency,[7],inactive
same,Potency,[6],inactive
same,max activation,[8],-1.69%
same,Potency,[9],inactive
same,Potency,[10],inactive
same,Potency,[4],8.71 µM (active)
same,Potency,[5],inactive
Nc1ccn([C@@H]2O[C@H](CO)[C@@H](O)[C@@H]2O)c(=O)n1,Potency,[2],inactive
same,outcome,[3],inactive
same,Potency,[7],inactive
same,Potency,[6],inactive
same,Potency,[4],inactive
CCOC(=O)COC(=O)c1ccccc1C(=O)OCC,outcome,[3],inactive
same,Potency,[7],inactive
same,Potency,[4],inactive
same,Potency,[5],20 µM (active)
CCO[Si](OCC)(OCC)c1ccccc1,Potency,[2],inactive
same,outcome,[3],inactive
same,Potency,[7],inactive
same,Potency,[6],inactive
same,Potency,[4],inactive
same,Potency,[5],inactive
COc1cc(C(=O)OC(COCCC(C)C)CN2CCOCC2)cc(OC)c1OC (configuration not stated),Potency,[2],inactive
same,outcome,[3],inactive
same,Potency,[7],inactive
same,Potency,[5],3.47 µM (active)
